Results filed as inconclusive are left out. Calls of active or inactive are those of the source. Calls come from the whole dose curve; as a rule, active = well fitted activation curve with a large enough effect; inconclusive = small, poorly fitted or top-dose-only effect; inactive = no such curve, though single readings can be large or run the other way.

The nature of the assay: qHTS Assay for Agonists of the Relaxin Receptor RXFP1: V1B Hit Validation.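 For activation: cAMP accumulation with PDE4 inhibitor Ro 20-1724 present during compound exposure.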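 Note: counter-screen in HEK293 cells expressing V1B rather than RXFP1 for selectivity; nearly all actives have a fitted effect of over 65% in size.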 Conditions: HEK293 V1B cells, cAMP TR-FRET, 30 min; series mostly up to 115 µM. Summed up:
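cAMP accumulation, read by TR-FRET competition after lysis, in V1B-expressing HEK293 cells given compound for 30 min at 37C with Ro 20174 present. Responses scaled between buffer basal and 29 nM porcine relaxin; Hill-equation EC50.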
(In general: qHTS replaces the single test concentration by a dilution series.)
Potency is the fitted concentration of half-maximal effect.

Turning to `COc1ccc(S(=O)(=O)N2CCOCC2)cc1NC(=O)CSc1nnc2ccccn12`, the Potency is 3.88 µM (active).

For `CCc1cc2c(=O)nc3n(c2s1)Cc1ccccc1/C3=C(/O)c1cccc([N+](=O)[O-])c1`, the Potency was 3.89 µM (active).

Regarding `Cc1cc(C)n2nc(C(=O)Nc3ccc4c(c3)OCCO4)nc2n1`, the Potency is 6.15 µM (active).

As to `Cc1cccc(C(=O)Nc2ccccc2C(=O)NCc2ccco2)c1`, the Potency entry was “inactive”.

For the compound `COc1ccc(CNC(=O)CN2C(=O)NC(C)(c3cccc(Br)c3)C2=O)cc1` (centres undefined), the Potency entry was “inactive”.

For `Cc1nc2scc(C)n2c(=O)c1S(=O)(=O)N1CCN(c2ccccn2)CC1`, the Potency is 30.9 µM (active).

With `CCN(CC)S(=O)(=O)c1ccc(N2CCOCC2)c(NC(=O)c2cc([N+](=O)[O-])ccc2Cl)c1`, the Potency result is “inactive”.

Turning to `Cc1ccc(C(=O)Nc2ccccc2C(N)=O)o1`, the Potency entry is “inactive”.

With `CCOC(=O)C1CCN(C(=O)c2cc3c(=O)n4ccccc4nc3s2)CC1`, the Potency was 43.6 µM (active).

`CCN(CC)S(=O)(=O)c1cccc(N=Nc2c(O)c3ccccc3oc2=O)c1`: the Potency is 27.5 µM (active).

As for `CCOC(=O)CNC(=O)CSc1ccc2nnc(-c3cccnc3)n2n1`, the Potency entry was “inactive”.

`CC1CCN(S(=O)(=O)c2ccc3nc(N4CCN(c5ccccc5)CC4)ccc3c2)CC1`: the Potency is 13.8 µM (active).

For the compound `O=S(=O)(Nc1ccccc1C(F)(F)F)c1ccc(-c2ccccn2)s1`, the Potency was 21.9 µM (active).

Consider `O=c1oc2cc(O)c(Cl)cc2c2ccccc12`, for which the Potency was 6.9 µM (active).

`CCN(CC)CCCCCC(=O)Nc1ccccc1C(=O)Nc1ccccc1`: the Potency result was “inactive”.

Consider `CCN(c1ccccc1)S(=O)(=O)c1ccc(OC)c(NC(=O)C2CC(=O)N(Cc3ccccc3)C2)c1` (centres undefined), for which the Potency entry is “inactive”.

For `CN(C)c1ccc(NC(=O)C2C3C=CC(C3)C2C(=O)O)cc1` (centres undefined), the Potency result is “inactive”.

With `CC(C)C(=O)Nc1ccc(Nc2ccccc2)cc1`, the Potency result is “inactive”.

Take `O=C(O)c1ccc(N2C(=O)c3cccc4cccc(c34)C2=O)cc1`: the Potency was 74.9 µM (active).

With `CCOC(=O)N1CCN(S(=O)(=O)c2c(C)nc3scc(C)n3c2=O)CC1`, the Potency is 24.5 µM (active).

For `CC1(C)Cc2nc3sc4c(SCC(=O)NC(c5ccccc5)c5ccccc5)ncnc4c3cc2CO1`, the Potency was 3.46 µM (active).

For the compound `COC(=O)[C@@H]1C[C@@]2(O)[C@H](O)[C@H](O)[C@H](O)C[C@H]2N1Cc1cc(F)ccc1F`, the Potency result was “inactive”.

`COc1ccc(-n2nnc3c(=O)n(CC(=O)NCC4CCCO4)cnc32)cc1` (centres undefined): the Potency was 9.74 µM (active).

`CCCN(CCC)S(=O)(=O)c1cc(CN2C(=O)c3cccnc3C2=O)ccc1OC`: the Potency is 30.9 µM (active).

In the case of `CN(C)S(=O)(=O)c1cccc(COc2ncnc3c(Cl)cc(Cl)cc23)c1`, the Potency was 27.5 µM (active).

As to `COc1ccc(Cl)cc1-c1n[nH]c(=S)o1`, the Potency is 4.35 µM (active).

Regarding `O=C(Nc1ccccc1C(=O)NCc1ccco1)c1ccccc1`, the Potency entry was “inactive”.

For the compound `COc1ccc(Nc2ncc(C#N)c(N)n2)c(OC)c1`, the Potency entry was “inactive”.

For `CC(=O)C1C(c2ccccc2)c2c(noc2C)CC1(C)O` (centres undefined), the Potency result is “inactive”.

In the case of `Cn1c2ccccc2c2nnc(SCC(=O)Nc3cccc(C(=O)O)c3)nc21`, the Potency is 21.9 µM (active).

Consider `CC1(C)Cc2c(sc3c2c2ncnn2c2nnc(SCC(=O)NCc4ccco4)n32)CO1`, for which the Potency is 6.91 µM (active).

As to `Nc1ncnc2c1ncn2[C@@H]1O[C@H](COS(=O)(=O)O)[C@@H](O)[C@H]1O`, the Potency was 6.9 µM (active).

As to `O=C(CCc1nnc2ccc(N3CCC4(CC3)OCCO4)nn12)NCc1ccc(F)cc1`, the Potency was 38.9 µM (active).

Turning to `COc1cc(-c2nnc(SCC(=O)N(C)C3CCS(=O)(=O)C3)o2)cc(OC)c1OC` (centres undefined), the Potency entry is “inactive”.

Regarding `O=C(O)CNC(=O)c1ccccc1NC(=O)c1ccco1`, the Potency entry is “inactive”.

On to `S=c1nc[nH]c2c1[nH]c1ccccc12`, for which the Potency was 6.9 µM (active).

As for `COc1ccc(OC)c(CNC(=O)C2CCN(C(=O)N(C)C)CC2)c1`, the Potency entry is “inactive”.

Turning to `CCOC(=O)CNC(=O)CSc1nc2c(C)cccc2cc1CC`, the Potency was 17.3 µM (active).

`Cc1ccc(-n2nnc3c(=O)n(CC(=O)NCC4CCCO4)cnc32)cc1` (centres undefined): the Potency was 24.5 µM (active).

As to `COc1ccc(/C=C2/SC(=O)N(CC(=O)Nc3cc(C)on3)C2=O)cc1OC`, the Potency result is “inactive”.

Regarding `O=[N+]([O-])c1cc2c(c(CSc3nnc4ccccn34)c1)OCOC2`, the Potency was 12.3 µM (active).

For `O=C(Oc1ccccc1)Oc1ccc2c(c1)oc(=O)c1ccccc12`, the Potency is 21.8 µM (active).

As for `O=C(O)CSc1ccnc2cc(Cl)ccc12`, the Potency was 21.8 µM (active).

As for `NC(=O)c1ccccc1NC(=O)CC12CC3CC(CC(C3)C1)C2`, the Potency result was “inactive”.

For the compound `Cn1c(=O)c2sccc2n2c(CCCC(=O)NCc3ccco3)nnc12`, the Potency was 34.6 µM (active).

Take `CCC(=O)Nc1ccc(-n2nnnc2SCC(=O)NNC(=O)c2ccco2)cc1`: the Potency entry was “inactive”.

On to `CC(C(=O)OCC(=O)N(C)C1(C#N)CCCCC1)N1C(=O)c2ccccc2C1=O` (centres undefined), for which the Potency was 13.8 µM (active).

As for `CCc1ccc(-c2nc3ccc(Br)cc3c(C(=O)O)c2C)s1`, the Potency was 3.46 µM (active).

With `CC(C)Oc1ccc(S(=O)(=O)N2CCOCC2)cc1NC(=O)c1cc([N+](=O)[O-])ccc1N1CCOCC1`, the Potency was 37.5 µM (active).

For `Cc1cc(C)c(NC(=O)CS(=O)CC(=O)Nc2ccc(F)cc2F)c(C)c1` (centres undefined), the Potency entry was “inactive”.

Consider `Cc1cc(C(=O)COC(=O)Cn2cnc3c2c(=O)n(C)c(=O)n3C)c(C)n1C`, for which the Potency is 13.8 µM (active).

In the case of `O=C(Nc1ccccc1C(=O)N1CCNCC1)c1ccco1`, the Potency result is “inactive”.

Take `COCCNC(=O)NC(=O)COC(=O)C12CC3CC(CC(NC(C)=O)(C3)C1)C2`: the Potency result is “inactive”.

For `c1ccc(COn2nnc3ccccc32)c(COn2nnc3ccccc32)c1`, the Potency entry is “inactive”.

In the case of `CCN(CC)CCCN1C=C2C(=O)C(C)(OC(=O)C3CCCC3)C(=O)C=C2C=C1c1ccsc1` (centres undefined), the Potency result was “inactive”.

Take `Cc1ccc(CN(C)C(=O)c2ccccc2NC(=O)c2ccccc2)o1`: the Potency result is “inactive”.

As for `O=C(Nc1ccccc1C(=O)NCc1ccccc1)c1ccco1`, the Potency result is “inactive”.

As for `COC(=O)Cn1cnc2c(C#N)c3n(c2c1=O)CCCCC3`, the Potency is 13.8 µM (active).

With `CCC(=O)Nc1ccc(NC(=O)CSc2nc3c(c(=O)n(C)c(=O)n3C)n2CC)cc1`, the Potency was 38.9 µM (active).

The values above are taken from PubChem BioAssay AID492948 (National Center for Advancing Translational Sciences (NCATS), 2010).
